Source: ChEMBL document CHEMBL4513146, “CO-ADD screening of Karazin Kharkiv National University (Ukraine) compounds”
Potency and affinity values are given separately.

What follows are compounds tested on Escherichia coli. Details: Concentration 32 ug.mL-1;; ASSAY_TEST Inhibition of Bacterial Growth; detection method Absorption (OD600); MEDIA CAMHB; plate type 384well; NBS; CORNING #3640; time 18 hr.

SMILES | Inhibition
O=c1c2nn(Cc3ccccc3Cl)c(=O)n2ccn1-c1ccccc1 | -5.84%
CCOc1ccc(NC(=O)Cn2nc3ccc(SCc4ccc(Cl)cc4)nn3c2=O)cc1 | -5.7%
COC(=O)c1ccccc1NC(=O)Cn1nc2c3cc(-c4ccc(Cl)cc4)nn3ccn2c1=O | 6.58%
COc1cccc(-n2ccn3c(SCC(=O)c4cccc(Cl)c4)nnc3c2=O)c1 | 0.66%
Cc1c(Cl)cccc1NC(=O)Cn1nc2c3c4c(sc3ncn2c1=O)CCCCC4 | -0.38%
O=c1n(Cc2c(F)cccc2Cl)nc2ccc(-c3ccccc3)nn12 | 0.7%
COc1cccc(-n2ccn3c(SCC(=O)Nc4cc(F)ccc4F)nnc3c2=O)c1 | -6.25%
COc1ccc(Cl)cc1NC(=O)Cn1nc2c3cc(-c4ccc(C)cc4)nn3ccn2c1=O | 3.02%
CSc1cccc(NC(=O)Cn2c(=O)c3nnc(C(C)C)n3c3ccccc32)c1 | 4.25%
CCCNC(=O)Cn1nc2nc(Nc3ccc(F)cc3)ccn2c1=O | -13.63%
CC(=O)c1ccc(NC(=O)Cn2nc3ccc(Sc4ccccc4)nn3c2=O)cc1 | -7.82%
Cc1ccccc1NC(=O)Cn1nc2c(SC3CCCCC3)nccn2c1=O | -9.01%
COc1cccc(CN(c2ccc(F)cc2)S(=O)(=O)c2cccn3cnnc23)c1 | -3.63%
CCOc1ccc(NC(=O)Cn2nc3c(Oc4ccc(C)cc4)nccn3c2=O)cc1 | -4.41%
O=C(Cn1nc2c(N3CCSCC3)nc3ccccc3n2c1=O)NCc1ccccc1 | -1.64%
